SMILES strings stand for the structures. Structures can show the parent of a compound that is named as a salt. ± gives the standard deviation of the averaged measurements.

This experiment has as its system Danio rerio Tg(wt1b:EGFP) embryo, pronephros. In words: glomerular width (mean of left and right), fold change vs DMSO control; higher = wider glomerulus. The conditions noted are these: 25 µM; exposure: 24-48 hpf. In short, it runs like this: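 Using a Fiji macro, distances and angles were calculated from 16 reference points set by hand on maximum projections of pronephroi imaged dorsally (470 nm, 10 z-slices) in agarose-filled 96-well plates. The dechorionated Tg(wt1b:EGFP) zebrafish embryos had received 25 μM compound in 0.5% DMSO in HEPES-buffered E3 with 0.003% PTU from 24 to 48 hpf at 28.5°C. Values more than 2 SD from a feature's mean were excluded. Each feature appears as a fold change over the mean of DMSO-treated embryos from the same day.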
Regarding `CNCCC=C1c2ccccc2CCc2ccccc21` [Nortriptyline hydrochloride], the glomerular width is 0.9614 ± 0.0024.
In the case of `CCCc1cc(=O)[nH]c(=S)[nH]1` [Propylthiouracil] it was 1.058 ± 0.0069; in that of `CN(C/C=C/c1ccccc1)Cc1cccc2ccccc12` [Naftifine hydrochloride], 0.96 ± 0.044; in that of `CN(C)CCC=C1c2ccccc2CCc2ccccc21` [Amitryptiline hydrochloride], 0.973 ± 0.14.
For `O=C(NCCNCC(O)COc1ccc(O)cc1)N1CCOCC1` (stereo not given) [Xamoterol hemifumarate], the glomerular width was 0.983 ± 0.011.
In the case of `COC(=O)C1=C(C)NC(C)=C(C(=O)OCCN(C)Cc2ccccc2)C1c1cccc([N+](=O)[O-])c1` (stereo not given) [Nicardipine hydrochloride] it was 1 ± 0.027; in that of `Oc1ccc(OCc2ccccc2)cc1` [Monobenzone], 0.753 ± 0.068; in that of `OC(CCN1CCCCC1)(c1ccccc1)c1ccccc1` [Pridinol methanesulfonate salt], 1.02 ± 0.06.
The compound `Cc1cccc(CN2CCN(C(c3ccccc3)c3ccc(Cl)cc3)CC2)c1` (stereo not given) [Meclozine dihydrochloride] registered a glomerular width of 0.93 ± 0.015.
In turn, `C[C@H](CS)C(=O)N1CCC[C@H]1C(=O)O` [Captopril] came in with a glomerular width of 1.01 ± 0.042.
In the case of `CC[C@@H]1C(=O)OC[C@@H]1Cc1cncn1C` [Pilocarpine nitrate] it was 1.04 ± 0.051; in that of `CC(C)/N=c1\cc2n(-c3ccc(Cl)cc3)c3ccccc3nc-2cc1Nc1ccc(Cl)cc1` [Clofazimine], 1.06 ± 0.056.
As for `COc1ccc(NS(=O)(=O)c2ccc(N)cc2)nn1` [Sulfamethoxypyridazine], the glomerular width came to 1.03 ± 0.1.
For `CCn1cc(C(=O)O)c(=O)c2ccc(C)nc21` [Nalidixic acid sodium salt], the glomerular width was determined as 1.11 ± 0.025.
In the case of `COC1=CC(=O)C[C@@H](C)[C@]12Oc1c(Cl)c(OC)cc(OC)c1C2=O` [Griseofulvin] it was 1 ± 0.023; in that of `NS(=O)(=O)c1cc2c(cc1C(F)(F)F)NC(Cc1ccccc1)NS2(=O)=O` (stereo not given) [Bendroflumethiazide], 0.896 ± 0.043.
In the case of `CC(C(=O)O)c1ccc(C(=O)c2ccccc2)s1` (stereo not given) [Tiaprofenic acid] it was 1.07 ± 0.067.
In the case of `CC(C)(C)NC(=O)[C@@H]1C[C@@H]2CCCC[C@@H]2CN1C[C@@H](O)[C@H](Cc1ccccc1)NC(=O)[C@H](CC(N)=O)NC(=O)c1ccc2ccccc2n1` [Saquinavir mesylate] it was 1.04 ± 0.085.
`CC(C)(Oc1ccc(Cl)cc1)C(=O)O` [Clofibric acid]: the glomerular width stood at 0.927 ± 0.036.
In the case of `CCN(CC)CCCC(C)Nc1c2ccc(Cl)cc2nc2ccc(OC)cc12` (stereo not given) [Quinacrine dihydrochloride hydrate] it was 1.01 ± 0.016.
For the compound `O=C(O)CCc1nc(-c2ccccc2)c(-c2ccccc2)o1` [Oxaprozin], the glomerular width came to 0.672 ± 0.032.
For `CCCc1cc(C(N)=S)ccn1` [Prothionamide], the glomerular width worked out at 0.9746 ± 0.0041.
Consider `C[C@]1(Cn2ccnn2)[C@H](C(=O)O)N2C(=O)C[C@H]2S1(=O)=O` [Tazobactam], for which the glomerular width worked out at 1.07 ± 0.018.
The compound `CC(=O)O[C@]1(C(C)=O)CC[C@H]2[C@@H]3C=C(Cl)C4=CC(=O)[C@@H]5C[C@@H]5[C@]4(C)[C@H]3CC[C@@]21C` [Cyproterone acetate] had a glomerular width of 0.931 ± 0.028.
In the case of `C[C@]12C=CC(=O)C=C1CC[C@@H]1[C@@H]2[C@@H](O)C[C@@]2(C)[C@H]1CC[C@]2(O)C(=O)CO` [Prednisolone], the glomerular width turned out to be 1.22 ± 0.043.
The compound `NS(=O)(=O)c1cc2c(cc1Cl)NC(CC1CCCC1)NS2(=O)=O` (stereo not given) [Cyclopenthiazide] had a glomerular width of 0.935 ± 0.03.
As to `CN1CCC(=C2c3ccccc3CC(=O)c3sccc32)CC1` [Ketotifen fumarate], the glomerular width is 1.06 ± 0.027.
In the case of `CCCCC1(COC(=O)CCC(=O)O)C(=O)N(c2ccccc2)N(c2ccccc2)C1=O` [Suxibuzone] it was 0.92 ± 0.016; in that of `COc1cc(OC)c(C(=O)CCCN2CCCC2)c(OC)c1` [Buflomedil hydrochloride], 1.08 ± 0.06; in that of `CCN(CC)CC#CCOC(=O)C(O)(c1ccccc1)C1CCCCC1` (stereo not given) [Oxybutynin chloride], 1.04 ± 0.022.
With `CC(=O)Oc1cc(C(C)C)c(OCCN(C)C)cc1C` [Moxisylyte hydrochoride], the glomerular width was determined as 1.03 ± 0.0053.
As to `O=C(OCCOCCO)c1ccccc1Nc1cccc(C(F)(F)F)c1` [Etofenamate], the glomerular width came to 0.684 ± 0.026.
Compound `COc1ccc(-c2ccc3cc(C(=O)O)ccc3c2)cc1C12CC3CC(CC(C3)C1)C2` [Adapalene] had a glomerular width of 0.993 ± 0.012.
Consider `Cc1cc(NC(=O)C2=C(O)c3ccccc3S(=O)(=O)N2C)no1` [Isoxicam], for which the glomerular width was 1.04 ± 0.034.
In the case of `CNC1(C)C2CCC(C2)C1(C)C` (stereo not given) [Mecamylamine hydrochloride] it was 0.973 ± 0.089; in that of `CC(C)c1nc(CN(C)C(=O)N[C@H](C(=O)N[C@@H](Cc2ccccc2)C[C@H](O)[C@H](Cc2ccccc2)NC(=O)OCc2cncs2)C(C)C)cs1` [Ritonavir], 0.961 ± 0.094.
`CN1CCN(c2c(F)cc3c(=O)c(C(=O)O)cn4c3c2SCC4)CC1` [Rufloxacin]: the glomerular width was determined as 0.9236 ± 0.0089.
In the case of `O=C(CCCCCCC(=O)Nc1ccccc1)NO` [Vorinostat] it was 0.947 ± 0.056; in that of `Cc1ccnc2c1NC(=O)c1cccnc1N2C1CC1` [Nevirapine], 1.02 ± 0.016; in that of `C[C@@H](O)[C@H]1C(=O)N2C(C(=O)O)=C(S[C@@H]3CN[C@H](C(=O)N(C)C)C3)[C@H](C)[C@H]12` [Meropenem], 0.957 ± 0.021.
